Screening data: PubChem, National Center for Advancing Translational Sciences (NCATS)
D3 ag = D3 dopamine receptor (human) agonism; max activation, %; 410,000 tested, 0.58% active; P35462; D3R DiscoveRx beta-arrestin cells, luminescence, 90 min; AID 652048; in the data active = max activation above about 30%
Target sequence (P35462 whole entry, looked up): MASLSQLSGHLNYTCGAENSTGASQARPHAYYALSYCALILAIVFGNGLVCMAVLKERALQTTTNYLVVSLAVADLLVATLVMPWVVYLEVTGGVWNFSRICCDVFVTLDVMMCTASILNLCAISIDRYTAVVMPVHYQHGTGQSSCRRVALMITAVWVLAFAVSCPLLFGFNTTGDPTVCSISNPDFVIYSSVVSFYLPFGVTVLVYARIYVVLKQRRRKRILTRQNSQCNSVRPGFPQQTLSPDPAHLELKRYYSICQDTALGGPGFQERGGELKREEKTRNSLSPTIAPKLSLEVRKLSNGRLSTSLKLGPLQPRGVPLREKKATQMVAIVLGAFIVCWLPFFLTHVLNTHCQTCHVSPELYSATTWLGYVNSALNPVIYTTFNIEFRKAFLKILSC
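Agonist mode: compounds and dopamine controls were applied to plated cells for 90 min at 37 degrees C after an overnight attachment at 1500 cells/well. Luminescent read-out followed 30 - 60 minutes at room temperature with DiscoveRx detection reagent.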
B2AR arrestin = beta2AR (human) beta-arrestin recruitment activity; P07550; beta-arrestin recruitment to beta2AR, cell-based reporter; Potency, µM (top dose mostly 46.1 µM), most hits filed as activators; 330,000 tested, 0.02% active; AID 492947; active = well fitted activation curve with a large enough effect; inconclusive = small, poorly fitted or top-dose-only effect; also: nearly all actives have a fitted effect of over 65% in size
D3 antag = D3 dopamine receptor (human) antagonism | P35462 | max response, negative = inhibition, % | 360,000 tested, 2.5% active | D3R cells, DiscoveRx beta-arrestin luminescence, antagonist mode; stronger effect = lower value | AID 652054; in the data active = max response below about -50%; inconclusive = no clear call, values can overlap the other calls
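Cells expressing the human receptor were seeded at 1500 cells/well, incubated overnight at 37 degrees C in 5% CO2, then exposed to library compounds with dopamine controls for 90 minutes at 37 degrees C before luminescent detection.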
TSHR antag = antagonists of human thyroid stimulating hormone receptor | 330,000 tested, 0.2% active | TSHR-expressing cells, TSH-stimulated cAMP HTRF, 2 h; stronger effect = lower value | P16473 | activity change, negative = inhibition, % at 11.5 µM;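 active = activity change below a set negative limit, meaning inhibition stronger than a set level, cut at about -70% in these data; inconclusive = activity change between two set negative limits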
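Cell-based HTRF cAMP assay; TSHR cells + compound, TSH EC80 (4nM final), 2 h, 37 deg C. Lysis with anti-cAMP cryptate and cAMP-d2, 30 min RT, read 665/620 nm.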
A number is an active result; ! = not active in a repeat. Sampled rows, rich in hits. Any-hit rate of the full collection: about 2.9%.

Results for COCCCNC(=O)c1cc2c(=O)n3cccc(C)c3nc2s1 ?
D3 ag: 31.5!; B2AR arrestin: inactive; D3 antag: inactive; TSHR antag: inactive

Results for Cc1ccc(C)c(CN2C(=O)c3ccccc3S(=O)(=O)c3ccc(C(=O)Nc4cc(F)ccc4F)cc32)c1 ?
D3 ag: inactive

Results for O=C1CC(c2cccc(Cl)c2Cl)c2cc3c(cc2N1)OCCO3 (centres undefined) ?
D3 ag: inactive

What do the screens show for `CCn1c(/C=C/c2ccccc2C)nc2ccccc2c1=O`?
D3 ag: inactive; B2AR arrestin: inactive; D3 antag: inactive; TSHR antag: inactive

What do the screens show for `Cn1c(/C(C#N)=C(\O)c2cccc(F)c2)nc2ccccc21`?
D3 ag: inactive; B2AR arrestin: inactive; D3 antag: -51; TSHR antag: inactive

How did CCOc1ccccc1NC(=O)c1nc(S(=O)(=O)Cc2ccccc2)ncc1Cl do in these assays?
D3 ag: inactive; B2AR arrestin: inactive; D3 antag: -107; TSHR antag: -75

Results for CCC(C)c1ccc(OCCN2CCCC2)cc1 (centres undefined) ?
D3 ag: inactive; B2AR arrestin: inactive; D3 antag: -77.7; TSHR antag: inactive

Results for O/N=C/c1ccc(-c2cc(Cl)ccc2Cl)o1 ?
D3 ag: inactive; B2AR arrestin: inactive; D3 antag: inactive; TSHR antag: inactive

What do the screens show for `CCOC(=O)c1cnc2ccc(OCC)cc2c1N1CCN(c2ccccc2)CC1`?
D3 ag: inactive; B2AR arrestin: inactive; D3 antag: -65; TSHR antag: inactive

How did CC(C)C(c1nnnn1C1CCCCC1)N1CCOCC1 (centres undefined) do in these assays?
D3 ag: inactive; B2AR arrestin: inactive; D3 antag: inactive; TSHR antag: inactive

What do the screens show for `COc1cc2c(=O)n(CCCN3CCOCC3)c(=S)[nH]c2c(OC)c1OC`?
D3 ag: inactive; B2AR arrestin: inactive; D3 antag: -83; TSHR antag: inactive

What do the screens show for `CCOC(=O)C1CCN(Cc2ccc(F)c(Br)c2)CC1`?
D3 ag: inactive; B2AR arrestin: inactive; D3 antag: -77.7; TSHR antag: inactive

What do the screens show for `O=C(NCc1ccc(F)cc1)c1cc(C2CCCCN2S(=O)(=O)c2ccccc2)on1` (centres undefined)?
D3 ag: inactive; D3 antag: inactive

Results for CCC(CC)=N/N=C/c1c(O)n(CC)c2cc(C3=NNC(=O)CC3)ccc12 ?
D3 ag: inactive; B2AR arrestin: inactive; D3 antag: -53; TSHR antag: inactive

Results for Cc1nc2cccnc2n1-c1cccc(C(=O)NCCc2ccc(S(N)(=O)=O)cc2)c1 ?
D3 ag: inactive

Results for O=C(COc1ccccc1)Nc1nc2c(s1)CCCC2 ?
D3 ag: inactive; B2AR arrestin: inactive; D3 antag: -77; TSHR antag: inactive

How did O=C(O)c1cc2cc(Cl)ccc2oc1=O do in these assays?
D3 ag: 34.1; B2AR arrestin: inactive; D3 antag: inactive; TSHR antag: inactive

What do the screens show for `CCc1ccc(S(=O)(=O)c2cn(Cc3ccccc3)c3cc(F)c(F)cc3c2=O)cc1`?
D3 ag: inactive

How did Cc1cccc(N2CCN(Cc3ccoc3)CC2)c1C do in these assays?
D3 ag: inactive; B2AR arrestin: inactive; D3 antag: -87; TSHR antag: inactive

What do the screens show for `COc1ccc(Cl)cc1-c1n[nH]c(=S)o1`?
D3 ag: inactive; B2AR arrestin: inactive; D3 antag: -84; TSHR antag: inactive

Results for COc1ccc(OC)c(S(=O)(=O)ON2C(=O)c3ccccc3C2=O)c1 ?
D3 ag: inactive; B2AR arrestin: inactive; D3 antag: -97; TSHR antag: inactive

What do the screens show for `COc1ccc(CNC(=O)c2[nH]c(C(F)(F)F)nc2-c2ccccc2)cc1OC`?
D3 ag: inactive; D3 antag: -58

What do the screens show for `COc1ccccc1NC(=S)NNC(=O)c1nn(C)c(C)c1Br`?
D3 ag: inactive; B2AR arrestin: inactive; D3 antag: inactive; TSHR antag: inactive

How did CNc1cc(C)c(C#N)c2nc3ccccc3n12 do in these assays?
D3 ag: inactive; B2AR arrestin: inactive; D3 antag: inactive; TSHR antag: inactive

How did COc1ccc(-c2nc(SCC(=O)Nc3ccc4c(c3)OCO4)c(-c3ccccc3)[nH]2)cc1 do in these assays?
D3 ag: inactive
